# Source: paper PMC11062922 (Nature Chemical Biology, 2023)
# Where two headings read alike, the source gives them in different places.
# Columns and labels:
# Design in all cases: species or system human, MV4-11 + K-562 + COLO205 + SK-N-BE2 + OVCAR-8
# CDK16 = settings: read-out: apparent Kd, compound concentrations: 100 nM and 1000 nM (sheet 'Samples'), n = 1
# CDK17 = settings: read-out: apparent Kd, compound concentrations: 100 nM and 1000 nM (sheet 'Samples'), n = 1
# CLK1 = settings: read-out: apparent Kd, compound concentrations: 100 nM and 1000 nM (sheet 'Samples'), n = 1
# CLK4 = settings: read-out: apparent Kd, compound concentrations: 100 nM and 1000 nM (sheet 'Samples'), n = 1
# DYRK1A = settings: read-out: apparent Kd, compound concentrations: 100 nM and 1000 nM (sheet 'Samples'), n = 1
# GSK3A = settings: read-out: apparent Kd, compound concentrations: 100 nM and 1000 nM (sheet 'Samples'), n = 1
# GSK3B = settings: read-out: apparent Kd, compound concentrations: 100 nM and 1000 nM (sheet 'Samples'), n = 1
# ICK = settings: read-out: apparent Kd; compound concentrations: 100 nM and 1000 nM (sheet 'Samples'), CATDS: 7.1463639855973302E-2; n = 1
# PRKCA = settings: read-out: apparent Kd; compound concentrations: 100 nM and 1000 nM (sheet 'Samples'), CATDS: 6.1825082982023397E-2; n = 1
# PRKCB = settings: read-out: apparent Kd; compound concentrations: 100 nM and 1000 nM (sheet 'Samples'), CATDS: 5.6210904808559101E-2; n = 1
# PRKCD = settings: read-out: apparent Kd; compound concentrations: 100 nM and 1000 nM (sheet 'Samples'), CATDS: 6.6135854236704303E-2; n = 1
# SLK = settings: read-out: apparent Kd; compound concentrations: 100 nM and 1000 nM (sheet 'Samples'), CATDS: 5.3656939950023998E-2; n = 1
# CDK2 = settings: read-out: apparent Kd, n = 1
# CDKL5 = settings: read-out: apparent Kd, n = 1
# FLT3 = settings: read-out: apparent Kd; compound concentrations:100 nM and 1000 nM (sheet 'Samples'); n = 1
# CDC7 = settings: read-out: apparent Kd; compound concentrations: 100 nM and 1000 nM (sheet 'Samples'), CATDS: 8.1877579079801296E-2; n = 1
# CSNK1A1 = settings: read-out: apparent Kd; compound concentrations: 100 nM and 1000 nM (sheet 'Samples'), CATDS: 0.113796385521925; n = 1
# CSNK1D = settings: read-out: apparent Kd; compound concentrations: 100 nM and 1000 nM (sheet 'Samples'), CATDS: 0.110842785331434; n = 1
# CSNK1E = settings: read-out: apparent Kd; compound concentrations: 100 nM and 1000 nM (sheet 'Samples'), CATDS: 9.8087772288550895E-2; n = 1
# ILK = settings: read-out: apparent Kd; compound concentrations: 100 nM and 1000 nM (sheet 'Samples'), CATDS: 8.2547383277030401E-2; n = 1
# NQO1 = settings: read-out: apparent Kd; compound concentrations: 100 nM and 1000 nM (sheet 'Samples'), CATDS: 9.0275127229000399E-2; n = 1
# RIOK2 = settings: read-out: apparent Kd; compound concentrations: 100 nM and 1000 nM (sheet 'Samples'), CATDS: 9.8590158992526697E-2; n = 1
# TP53RK = settings: read-out: apparent Kd, compound concentrations: 100 nM and 1000 nM (sheet 'Samples'), n = 1
# CDK6 = settings: read-out: apparent Kd; compound concentrations: 100 nM and 1000 nM (sheet 'Samples'), CATDS: 5.8978881187618598E-2; n = 1
# CDK9 = settings: read-out: apparent Kd; compound concentrations: 100 nM and 1000 nM (sheet 'Samples'), CATDS: 7.0025924153680405E-2; n = 1
# MAPK14 = settings: read-out: apparent Kd; compound concentrations: 100 nM and 1000 nM (sheet 'Samples'), CATDS: 5.6581371759273497E-2; n = 1
# MAPK7 = settings: read-out: apparent Kd; compound concentrations: 100 nM and 1000 nM (sheet 'Samples'), CATDS: 4.4821094432651497E-2; n = 1
# MAPK9 = settings: read-out: apparent Kd; compound concentrations: 100 nM and 1000 nM (sheet 'Samples'), CATDS: 4.6942214024324101E-2; n = 1
# MELK = settings: read-out: apparent Kd; compound concentrations: 100 nM and 1000 nM (sheet 'Samples'), CATDS: 4.5559662583992203E-2; n = 1
# NQO2 = settings: read-out: apparent Kd; compound concentrations: 100 nM and 1000 nM (sheet 'Samples'), CATDS: 5.78366102928662E-2; n = 1
# PRKD2 = settings: read-out: apparent Kd; compound concentrations: 100 nM and 1000 nM (sheet 'Samples'), CATDS: 5.0441088598544299E-2; n = 1
# [1] = compound concentrations:100 nM and 1000 nM (sheet 'Samples')
smiles,measurement,setting,value
Cl.Cn1cc(C2=C(c3cccc(NCC(O)CO)c3)C(=O)NC2=O)c2cc(Cl)ccc21 (centres unmarked) [RO3303724-001],potency estimated from few doses,CDK16; CATDS: 8.3420011221061796E-2,435 nM
same,potency estimated from few doses,CDK17; CATDS: 6.9472696820348595E-2,789 nM
same,potency estimated from few doses,CLK1; CATDS: 0.14144162064954499,89.4 nM
same,potency estimated from few doses,CLK4; CATDS: 0.121885472090614,140 nM
same,potency estimated from few doses,DYRK1A; CATDS: 6.0885213450921502E-2,1290 nM
same,potency estimated from few doses,GSK3A; CATDS: 0.52335848110550598,1.59 nM
same,potency estimated from few doses,GSK3B; CATDS: 0.436012050591219,2.26 nM
same,potency estimated from few doses,ICK,716 nM
same,potency estimated from few doses,PRKCA,1210 nM
same,potency estimated from few doses,PRKCB,1830 nM
same,potency estimated from few doses,PRKCD,939 nM
same,potency estimated from few doses,SLK,2310 nM
O=C(Nc1n[nH]c2cc(-c3ccoc3)ccc12)C1CC1 [SB-738481],potency estimated from few doses,CDK2; [1],1470 nM
same,potency estimated from few doses,CDKL5; [1],1100 nM
same,potency estimated from few doses,FLT3,884 nM
CCc1c(C)nc2sc3c(N)ncnc3c2c1C [RO4493944-000],potency estimated from few doses,CDC7,1870 nM
same,potency estimated from few doses,CLK1; CATDS: 0.173131615518303,453 nM
same,potency estimated from few doses,CLK4; CATDS: 0.128777290310437,724 nM
same,potency estimated from few doses,CSNK1A1,903 nM
same,potency estimated from few doses,CSNK1D,949 nM
same,potency estimated from few doses,CSNK1E,1220 nM
same,potency estimated from few doses,ILK,1830 nM
same,potency estimated from few doses,NQO1,1460 nM
same,potency estimated from few doses,RIOK2,1200 nM
same,potency estimated from few doses,TP53RK; CATDS: 7.7480450425825395E-2,2190 nM
CCN1CCC(CC(=O)Nc2n[nH]c3nc(-c4cccs4)c(Br)cc23)CC1.O=C(O)[C@H](O)[C@@H](O)C(=O)O [SB-739245-AC],potency estimated from few doses,CDK16; CATDS: 0.32554244195376097,802 nM
same,potency estimated from few doses,CDK17; CATDS: 0.31469055739513202,861 nM
same,potency estimated from few doses,GSK3A; CATDS: 0.36357302595777402,647 nM
CCC(NN(C)C)=C1C(=O)Nc2ccc(C(C)=O)cc21 [BI00036838],potency estimated from few doses,CDK16; CATDS: 6.3187514520784194E-2,753 nM
same,potency estimated from few doses,CDK17; CATDS: 5.2851487986603697E-2,1210 nM
same,potency estimated from few doses,"CDK2; compound concentrations: 100 nM and 1000 nM (sheet 'Samples'), CATDS: 4.7813901315705599E-2",1640 nM
same,potency estimated from few doses,CDK6,895 nM
same,potency estimated from few doses,CDK9,590 nM
same,potency estimated from few doses,"CDKL5; compound concentrations: 100 nM and 1000 nM (sheet 'Samples'), CATDS: 0.107974532487744",233 nM
same,potency estimated from few doses,DYRK1A; CATDS: 7.1113198150105694E-2,569 nM
same,potency estimated from few doses,GSK3A; CATDS: 0.31666625502072798,27.3 nM
same,potency estimated from few doses,GSK3B; CATDS: 0.45532128509290898,15 nM
same,potency estimated from few doses,MAPK14,999 nM
same,potency estimated from few doses,MAPK7,2060 nM
same,potency estimated from few doses,MAPK9,1750 nM
same,potency estimated from few doses,MELK,1940 nM
same,potency estimated from few doses,NQO2,942 nM
same,potency estimated from few doses,PRKD2,1390 nM
same,potency estimated from few doses,TP53RK; CATDS: 4.9816696124222203E-2,1440 nM
